The panel holds about 83,000 compounds, 20% with a hit somewhere; the sample as a whole holds those more often.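 How to read the values: 0–100, growth inhibition (40 = 60% inhibited); 0, no net growth; -100 to 0, cell death (-40 = 40% of starting cells died; -100 = all dead).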 A number with no mark means an inactive call. Active and inactive are the calls of the source. The calls were made as follows: active = growth percent below 10; inactive = the rest.

Data on 6 molecules can be found in PubChem BioAssay (NCI).

Holding throughout (test): NCI-60 one-dose screen, 48 h (100 = growth as untreated, 0 = no growth, -100 = all killed)
Settings in all cases: 10 µM unless noted

For assay [1], the system named is HCT-15 colon.
For assay [2], the system named is HT29 colon.
Assay [3] deals with SNB-75 CNS.
The test system of assay [4] is SNB-19 CNS.
The subject of assay [5] is U251 CNS.
The test system of assay [6] is PC-3 prostate.
Assay [7] concerns SK-MEL-5 melanoma.
For assay [8], the system named is UACC-62 melanoma.
Assay [9] deals with LOX IMVI melanoma.
Assay [10] concerns SK-MEL-28 melanoma.
Assay [11] concerns SK-MEL-2 melanoma.
Assay [12] deals with EKVX NSCLC.
For assay [13], the system named is SN12C renal.
The test system of assay [14] is UO-31 renal.
Assay [15] has as its system TK-10 renal.
Assay [16] concerns ACHN renal.
The test system of assay [17] is CAKI-1 renal.
The subject of assay [18] is A498 renal.
The subject of assay [19] is CCRF-CEM leukemia.
Assay [20] has as its system MOLT-4 leukemia.

As for `COc1ccc(C2CC(c3cccc(Nc4ccncc4)c3)=NN2c2ccccc2)cc1` (stereo not given), the growth was -22.9% (active) in assay [1]; -3.3% (active) in assay [2]; 65.3% in assay [3]; 84.3% in assay [4]; 8.79% (active) in [5]; 37.3% in [6]. The growth was 49.2% in [7]; 97% in assay [8]; 28.5% in assay [9]; -88.3% (active) in [10]; 71.7% in assay [11]; 87.2% in [12]. Further, the growth was 80.6% in [13]; 64.3% in assay [14]; 68.7% in [15]; 69.2% in assay [16]; 51.5% in assay [17]; 78% in assay [18]. Besides, the growth in assay [19] is 30.7%; in [20], 10.7%.
As to `CCCOc1nc(SCCC)nc2c1cnn2-c1ccccc1`, the growth in assay [1] is 108%; in assay [2], 83.1%; in assay [3], 98.6%; in assay [4] it was 103%; in [5] it was 107%; in [6], 102%. Further, the growth in assay [7] is 106%; in assay [8], 86.8%; in [9], 110%; in assay [10], 122%; in [11], 86.8%; in [12], 97.3%. Besides, the growth was 98.7% in [13]; 91.9% in assay [14]; 149% in assay [15]; 111% in assay [16]; 105% in [17]; 134% in assay [18]. Besides, the growth in assay [19] is 92.9%; in assay [20] it was 141%.
With `C#Cc1cccc(NC(=O)Nc2ccc(NC(=O)CCl)cc2)c1`, the growth in assay [1] is -63.1% [8.25 µM] (active); in [2] it was -69.5% [8.25 µM] (active); in assay [3], -27.9% [8.25 µM] (active); in [4], 32.4% [8.25 µM]; in assay [5], -72% [8.25 µM] (active); in assay [6], 8.79% [8.25 µM] (active). The growth in [7] was -73.9% [8.25 µM] (active); in assay [8], -44.3% [8.25 µM] (active); in assay [9], -74.9% [8.25 µM] (active); in [10], 67.6% [8.25 µM]; in [11], -25% [8.25 µM] (active); in assay [12] it was 88.3% [8.25 µM]. In addition, the growth in assay [13] is -9.22% [8.25 µM] (active); in [14] it was -97.4% [8.25 µM] (active); in assay [15], -71.4% [8.25 µM] (active); in [16] it was -99.5% [8.25 µM] (active); in assay [17], 9.01% [8.25 µM] (active); in [18] it was 76.4% [8.25 µM]. In addition, the growth is -29.8% [8.25 µM] (active) in assay [19] and -9.78% [8.25 µM] (active) in assay [20].
For `O=C(O)C(/C=C/c1ccco1)=N\Nc1nc(-c2ccc(Cl)cc2)cs1`, the growth was 36.3% in assay [1]; 86.4% in assay [2]; 57.4% in [3]; 42.5% in [4]; 30.7% in assay [5]; 54.3% in [6]. In addition, the growth is 62.1% in assay [7]; 57.1% in [8]; 46.7% in [9]; 70.4% in assay [10]; 11.5% in assay [11]; 67.1% in [12]. In addition, the growth in assay [13] is 86.8%; in [14], 38.8%; in assay [15], 77.6%; in assay [16] it was 69%; in [17], 63.9%; in [18] it was 65.2%. Besides, the growth in [19] is 24%; in assay [20], 40.9%.
Consider `Cn1c(COC(=O)NCCc2ccccn2)nc2c(N3CCOCC3)nc(Cl)nc21`, for which the growth was -42.2% (active) in assay [1]; 0.156% (active) in assay [2]; 14.5% in [3]; 60.6% in assay [4]; 9.11% (active) in assay [5]; 18.4% in assay [6]. The growth in assay [7] was 3.6% (active); in assay [8], 11.1%; in [9] it was -83.7% (active); in assay [10] it was -90.8% (active); in assay [11], 26.7%; in assay [12], 14.9%. The growth is -41.5% (active) in assay [13]; -99.3% (active) in assay [14]; -72.2% (active) in assay [15]; -100% (active) in assay [16]; -78.9% (active) in assay [17]; 51.9% in assay [18]. Also, the growth in [19] is -9.98% (active); in assay [20], 0.583% (active).
Consider `CC(N)C(=O)NNc1n[nH]c(=S)n1N` (stereo not given), for which the growth in [1] is 93.9%; in [2] it was 109%; in assay [3] it was 92.8%; in assay [4] it was 99.1%; in [5], 103%; in assay [6], 99.6%. Besides, the growth in [7] is 97.5%; in assay [8] it was 102%; in assay [9] it was 98.5%; in [10], 102%; in assay [11] it was 105%; in [12], 93.9%. For the same molecule, the growth in [13] is 102%; in assay [14], 83%; in assay [15], 108%; in [16], 108%; in assay [17], 93.9%; in assay [18], 94.8%. The growth in assay [19] was 102%; in [20] it was 107%.
